# CYP2C19 activ – increases human CYP2C19 enzyme activity | 96,000 tested, under 10 active | AID 1025 | P33261 | recombinant CYP2C19, luciferin-H EGE luminescence; stronger effect = higher value; 0 = fully inhibited enzyme, 1 = untreated enzyme | activation factor at 5 µM;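 active = activation factor of at least 2 at 5 µM in the primary screen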
# MRP reversal – MRP-mediated drug resistance reversal | H69AR cells + 2 uM doxorubicin, CellTiter-Glo, 72 h | differential viability (reversal), % at 10 µM | hit rate 0.04% among 85,000 | AID 602;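 active = viability drop by adding the cancer drug above about 55%, with treated viability meeting a 40% cutoff, limit read from the data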;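 note: larger differential means the compound sensitizes cells more to doxorubicin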
# MRP-1 activ – MRP-1 activation; H69AR cells + doxorubicin, viability rescue, CellTiter-Glo; hit rate 0.61% among 140,000; AID 799; viability increase, % at 10 µM;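 active = viability gain under doxorubicin at or above a set limit, the compound median plus 3 SD, cut at about 4.7% in these data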;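 note: MRP-1 overexpressing cells given doxorubicin 25 µM after compound pretreatment; 18-22 h compound pretreatment then 72 h with doxorubicin before readout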
# CYP2C19 inhib – inhibitors of human CYP2C19; P33261; CYP2C19 Supersomes, luciferin-H EGE luminescence, 30 min; inhibition, % at 5 µM; hit rate 21% among 96,000; AID 778;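 active = CYP2C19 inhibition above a set limit at 5 µM in the primary screen, cut at about 50% in these data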
# CYP2C9 act – increases human cytochrome P450 2C9 activity; recombinant CYP2C9, luciferin-H conversion, luminescence; stronger effect = higher value; factor 1 = untreated enzyme, 0 = blocked; activation factor at 5 µM; hit rate 1.4% among 96,000;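 active = activation factor of 2 or more for CYP2C9 at a 5 µM dose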
# Target sequence (P11712 whole entry, looked up): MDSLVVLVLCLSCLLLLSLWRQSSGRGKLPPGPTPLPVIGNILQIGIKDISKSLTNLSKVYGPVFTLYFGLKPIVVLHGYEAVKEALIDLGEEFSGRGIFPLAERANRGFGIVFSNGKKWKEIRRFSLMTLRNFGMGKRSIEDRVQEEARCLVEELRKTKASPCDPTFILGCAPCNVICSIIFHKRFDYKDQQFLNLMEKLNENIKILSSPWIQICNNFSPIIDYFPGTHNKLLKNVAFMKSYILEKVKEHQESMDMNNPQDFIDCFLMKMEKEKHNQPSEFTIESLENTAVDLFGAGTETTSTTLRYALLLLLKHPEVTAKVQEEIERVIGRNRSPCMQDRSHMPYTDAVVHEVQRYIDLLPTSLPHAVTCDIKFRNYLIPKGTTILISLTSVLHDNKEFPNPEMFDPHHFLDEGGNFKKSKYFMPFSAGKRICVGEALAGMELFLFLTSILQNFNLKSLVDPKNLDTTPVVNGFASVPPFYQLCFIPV
# CYP2C9 inhib – blocks human cytochrome P450 2C9; CYP2C9 Supersomes, luciferin-H conversion, luminescence; AID 777; hit rate 20% among 96,000; P11712; inhibition, % at 5 µM;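 active = blocking of liver enzyme CYP2C9 beyond about 50% at 5 µM, limit read from the data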
# Hits are given with their value; . = inactive; / = no result given. The list is not random: actives were taken first. Their share in the collection is about 21%.
SMILES,CYP2C19 activ,MRP reversal,MRP-1 activ,CYP2C19 inhib,CYP2C9 act,CYP2C9 inhib
CCOC(=O)C(NC(=O)c1ccccc1)=C1CCCCC1,.,.,.,.,.,.
O=C(COc1ncnc2c(Cl)cc(Cl)cc12)NC1CCCCCC1,.,.,.,.,.,.
O=CNC1CCCc2c1[nH]c1ccc(Cl)cc21 (centres undefined),.,.,.,64.9,.,99.0
COc1cccc(C(=O)SC2=NCCS2)c1,.,.,.,.,.,.
S=c1[nH]nc(-c2ccc(Br)o2)n1Cc1ccccc1,.,/,.,61,.,60
CCCC(=O)C1=C(c2ccccc2)C(C#N)(C#N)C(C#N)=C1N,.,.,.,.,.,73
O=C(Nc1nsc(-c2ccccc2)n1)c1cccs1,.,.,.,.,.,75
CCOC(=O)C(CSCC(=O)c1ccc(Br)cc1)NC(=O)OC(C)(C)C (centres undefined),.,.,.,93,.,82
Cc1cc(C)nc(SCCC(=O)Nc2cccc3ccccc23)n1,.,/,.,.,2.5,.
O=C1NC(c2ccc3c(c2)OCO3)Oc2ccccc21 (centres undefined),.,.,.,96,.,79
O=C(Cn1cc(C(F)(F)F)ccc1=O)N1CCN(S(=O)(=O)c2ccc(Cl)cc2)CC1,.,.,.,.,.,.
CC1Cc2nc(SCC(=O)Nc3nc4ccccc4s3)n(C)c(=O)c2S1 (centres undefined),.,.,.,97,.,98
CC(=O)Nc1ccc(OCC(O)Cn2nc(C)c(Br)c2C)cc1 (centres undefined),/,.,.,/,/,/
O=C(O)C1CC=CCC1C(=O)Nc1ccccc1Cl (centres undefined),.,.,.,.,.,.
CNc1ncc(C(=O)c2ccc(Cl)c(Cl)c2)s1,.,/,.,52.7,.,.
O=C1CC(c2ccc(S(=O)(=O)NCc3ccccc3)cc2)CN1 (centres undefined),.,.,.,.,.,.
Cc1cc(C)cc(NC(=O)CN(Cc2ccccc2)S(C)(=O)=O)c1,/,.,.,/,/,/
CC(C)Nc1nc2n(c(=O)n1)CCN2C(C)C,.,.,.,.,.,.
O=C1CC(C(=O)Nc2ccc(F)c(Cl)c2)N=C(N2CCCCC2)N1 (centres undefined),.,.,.,.,.,.
O=C(O)C(=O)Cc1c[nH]c2ccccc12,/,/,.,/,/,/
COCCOC(=O)c1c(C)oc2ccc(NS(=O)(=O)c3ccc(C(=O)O)cc3)cc12,.,.,.,.,.,.
Cc1cccc2cc(COC(=O)C3CCCCC3)c(=O)[nH]c12,.,.,.,.,.,.
COc1cc(Cn2c(-c3nonc3N)nc3ccccc32)ccc1C,.,.,.,.,.,74.3
CCc1c(C)nc2ncnn2c1N1CCCC(C(=O)NCc2ccc3c(c2)OCO3)C1 (centres undefined),.,.,.,.,.,70
COc1ccc(-c2oc3ncnc(NCCN4CCOCC4)c3c2-c2ccc(OC)cc2)cc1,.,.,.,.,.,.
SMILES,CYP2C19 activ,MRP reversal,MRP-1 activ,CYP2C19 inhib,CYP2C9 act,CYP2C9 inhib
Cc1cc([N+](=O)[O-])c(C(C)(C)C)cc1N,.,/,.,88.7,.,.
CS(=O)(=O)N(CC(=O)N1CCN(c2ccccc2)CC1)c1ccc(Cl)c(C(F)(F)F)c1,.,.,.,96,.,.
Cc1cc(C)n(-c2cc(N3CCN(C(=O)c4cccc(F)c4)CC3)ccc2[N+](=O)[O-])n1,/,/,.,/,/,/
CCOC(=O)n1c(=O)n(Cc2ccc(Cl)c(Cl)c2)c2ccccc21,.,/,.,51.3,.,53.3
Cc1[nH]c2ccccc2c1Cc1nnc(SCc2ccccc2)o1,.,.,.,69.1,.,.
CCn1c(/N=C/c2ccccc2NS(=O)(=O)c2ccc(C)cc2)nc2ccccc21,/,/,.,/,/,/
COc1ccc(S(=O)(=O)N2CCC(C(=O)Nc3ccc4c(c3)OCCO4)CC2)cc1OC,.,.,.,.,.,.
Cc1coc2cc3oc(=O)c4c(c3cc12)CCCC4,.,.,.,.,.,73.9
CCCC(C)NC(=O)COC(=O)c1ccc(Cl)c(S(N)(=O)=O)c1 (centres undefined),.,.,.,.,.,.
CCOc1cccc2sc(=NC(=O)c3ccc(S(=O)(=O)N4CCOCC4)cc3)n(C)c12,.,/,.,.,.,56.0
COc1ccc2[nH]c(=O)c(CN(CCc3ccccc3)Cc3nnnn3CC3CCCO3)cc2c1 (centres undefined),.,.,.,68,.,.
CSc1cc(-c2ccccc2)n(Cc2c(Cl)cccc2Cl)c(=O)c1C#N,.,.,.,.,.,75
